Assay outcomes deposited in PubChem BioAssay by several laboratories.
Hits are enriched below; roughly 4.1% of the tested compounds scored in any of these assays.
IDE inh = inhibits human insulin-degrading enzyme in HEK cells | actives 0.41% (n = 320,000) | inhibition, % at 5.59 µM | FAbetaB cleavage, fluorescence polarization | P14735 | AID 434962;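 active = percent inhibition above the average of all tested compounds plus 3 SD, set per screening campaign, cut at about 16% in these data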;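 also: IDE supplied by intact live HEK cells; FP after avidin binding of uncleaved biotin substrate so inhibition keeps polarization high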
ALR inh = blocks human ALR sulfhydryl oxidase activity. P55789. actives 3.8% (n = 290,000). purified ALR, DTT oxidation, H2O2 HRP-luminol luminescence. inhibition, % (no concentration beside the values);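 active = mean replicate inhibition above about 79%, with every replicate also reaching it, limit read from the data; inconclusive = only one of the two criteria met; inactive = mean below limit and not every replicate reaching it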
Target sequence (P55789 whole entry, looked up): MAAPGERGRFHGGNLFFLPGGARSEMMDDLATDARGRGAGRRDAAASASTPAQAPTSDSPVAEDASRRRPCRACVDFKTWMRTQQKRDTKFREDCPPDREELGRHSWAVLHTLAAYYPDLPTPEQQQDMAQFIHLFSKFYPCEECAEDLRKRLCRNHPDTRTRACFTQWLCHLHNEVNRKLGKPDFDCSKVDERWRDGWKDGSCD
CaV13 ICDI inh = Disruptors of the CACNA1D IQ motif to Ca2+-dependent inactivation inhibitor domain association, primary screening, Förster resonance energy transfer in intact living … | HEK cells, CFP/YFP FRET ICDI-IQ, plate reader, 10 min; percent FRET-ratio fall versus neutral wells | inhibition, % at 12.3 µM | actives 0.098% (n = 340,000) | AID 743397;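 active = mean replicate inhibition of at least 30% and at least 1% of replicates passing that level; inconclusive = only one of the two criteria is met; inactive = neither criterion is met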
IDE cell activ = boosts human insulin-degrading enzyme activity in HEK cells. P14735. activation, % at 5.96 µM. actives 0.073% (n = 340,000). FAbeta-B cleavage, fluorescence polarization; 0% vehicle, 100% cell-free pure enzyme wells;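 active = activation above the mean of all tested compounds plus 3 SD, set per screening campaign, cut at about 17% in these data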
PfM18AAP inh-1 = blocks P. falciparum M18 aspartyl aminopeptidase | recombinant PfM18AAP, H-Glu-NHMec fluorogenic cleavage | actives 1.2% (n = 290,000) | inhibition, % at 7.35 µM | AID 1822;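 active = inhibition above the campaign mean inhibition over all tested compounds plus 3 SD, cut at about 28% in these data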
PolyA inhibitor = yeast polyadenylation inhibition | S. cerevisiae SKY197-pL101 polyadenylation reporter, beta-gal luminescence; efflux-impaired pdr1/pdr3 knockout yeast; score 100 = 6 SD above DMSO | activity score, % at 12 µM | actives 0.02% (n = 300,000);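 active = lowest replicate activity score at least 50, where 100 means six control SD above control mean; inconclusive = lowest score under 50 but half or more replicates reach 50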;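 also: yeast exposed to compound for 9 h at 30 °C; higher score means more reporter readthrough which indicates perturbed polyadenylation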
PfM18AAP inh-2 = PfM18AAP inhibition, confirmation. AID 2170. actives 28% (n = 2,400). recombinant PfM18AAP, H-Glu-NHMec fluorogenic cleavage. inhibition, % at 7.35 µM. shares compounds with PfM18AAP inh-1;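 active = mean inhibition over replicate wells above the hit cutoff set for the earlier primary screen, cut at about 29% in these data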
CTSL1 confirm = Cathepsin L (human) inhibition, confirmation; shares compounds with PfM18AAP inh-1; purified cathepsin L1, Z-Leu-Arg-MCA fluorescence; inhibition, % at 5.96 µM; 2,400 tested, under 10 active;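 active = average inhibition across replicates above the hit cutoff set in the earlier primary screen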
Target sequence (P07711 whole entry, looked up): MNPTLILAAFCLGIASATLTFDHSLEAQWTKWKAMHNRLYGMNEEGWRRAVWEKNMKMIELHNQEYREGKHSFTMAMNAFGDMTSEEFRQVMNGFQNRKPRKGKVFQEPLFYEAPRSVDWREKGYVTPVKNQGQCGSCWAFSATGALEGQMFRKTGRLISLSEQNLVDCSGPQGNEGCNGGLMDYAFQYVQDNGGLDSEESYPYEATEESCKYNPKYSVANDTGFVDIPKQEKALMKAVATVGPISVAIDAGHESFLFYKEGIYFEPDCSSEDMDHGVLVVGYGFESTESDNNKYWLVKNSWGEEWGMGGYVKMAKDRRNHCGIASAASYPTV
Each line names hits and unclear results; the compound was inactive in the other large screens (follow-up assays come after a bar, where shown).

COc1ccc2sc(C)[n+](C)c2c1	PfM18AAP inh-1 43 | PfM18AAP inh-2 inactive | CTSL1 confirm inactive
CCCCCOC(=O)Nc1ccc(S(=O)(=O)Nn2cnnc2)cc1	PfM18AAP inh-1 45.9 | PfM18AAP inh-2 48.4 | CTSL1 confirm inactive
COc1cccc(C(=O)NCc2n[nH]c(=S)n2-c2cccc(C)c2)c1	none
CC1CCCN(C(=O)C2CCN(S(=O)(=O)c3cccc4nsnc34)CC2)C1 (stereo not drawn)	none
CCOC(=O)c1c(NC(C)=O)sc2c1C1CCN2CC1	none (no result: CaV13 ICDI inh)
CC(NC(=O)CN1CCc2ccccc21)c1ccccc1 (stereo not drawn)	none
O=[N+]([O-])c1cc(C(F)(F)F)cc([N+](=O)[O-])c1NCCNC(=S)Nc1ccc(Cl)c(Cl)c1	none
CC[n+]1c(/C=C/c2ccc(OC)c(OC)c2)ccc2ccccc21	none
Cc1cccc(Nc2nc3c(s2)CCCC3)c1	ALR inh 96, PfM18AAP inh-1 32 | PfM18AAP inh-2 inactive | CTSL1 confirm inactive
Cc1cc(Cl)ccc1OCC(=O)OCC(=O)NCCNC(=O)COC(=O)COc1ccc(Cl)cc1C	none (no result: IDE inh, ALR inh, PfM18AAP inh-1, PolyA inhibitor)
COc1cccc(C(=S)N2CCCC2)c1OC	PfM18AAP inh-1 39 | PfM18AAP inh-2 inactive | CTSL1 confirm inactive
Cc1ccc(CNC(=O)C2CCCN2S(=O)(=O)c2ccc(Cl)cc2)cc1 (stereo not drawn)	none (no result: ALR inh)
CC1CN(S(=O)(=O)c2cccc(C(=O)Nc3ccccc3N3CCCC3)c2)CC(C)O1 (stereo not drawn)	ALR inh 96.5 (no result: PfM18AAP inh-1)
O=c1c2ccccc2n2c(=S)[nH]nc2n1-c1ccccc1	PfM18AAP inh-1 45 | PfM18AAP inh-2 inactive | CTSL1 confirm inactive
O=C(CNC(=O)c1cccs1)OCC(=O)c1ccc([N+](=O)[O-])cc1	ALR inh inconclusive, PfM18AAP inh-1 45.1 | PfM18AAP inh-2 inactive | CTSL1 confirm inactive
O=C(NNc1nc2c(F)cc(F)cc2s1)c1ccccc1	PfM18AAP inh-1 39 | PfM18AAP inh-2 inactive | CTSL1 confirm inactive
CC(/C=N/n1c(-c2cc(C)[nH]n2)n[nH]c1=S)=C\c1ccco1	ALR inh 97.6, PfM18AAP inh-1 35.5 | PfM18AAP inh-2 inactive | CTSL1 confirm inactive
COc1cc(NC(=O)COC(=O)CCOc2ccc(C)cc2)cc(OC)c1	none
Cc1cc(F)ccc1S(=O)(=O)Nc1ccc(O)c(Sc2ncn[nH]2)c1	ALR inh 99, PfM18AAP inh-1 52 | PfM18AAP inh-2 inactive | CTSL1 confirm inactive
CCCCCCC(C)n1[nH]c(=O)c2c(C)cc(C)nc21 (stereo not drawn)	none
CC(C)CCOc1ccc(NC(=O)C2OC3OC(C)(C)OC3C3OC(C)(C)OC23)cc1 (stereo not drawn)	none
CCC(=O)NNc1nc2c(C)c(C)ccc2s1	PfM18AAP inh-1 37 (no result: PolyA inhibitor) | PfM18AAP inh-2 inactive | CTSL1 confirm inactive
CCN(CC)c1ccc(/C=N/n2c(=S)[nH]nc(C)c2=O)cc1	PfM18AAP inh-1 34.5 (no result: CaV13 ICDI inh) | PfM18AAP inh-2 inactive | CTSL1 confirm inactive
CCOC(=O)c1c(NC(=O)CSc2ncn[nH]2)sc(C(C)=O)c1C	PfM18AAP inh-1 33.0 (no result: CaV13 ICDI inh) | PfM18AAP inh-2 inactive | CTSL1 confirm inactive
CCn1c(SCC(=O)Nc2nccc(C)n2)nc2ccccc21	none
O=C(Nn1cnnc1)c1ccccc1-c1ccccc1	PfM18AAP inh-1 56.4 | PfM18AAP inh-2 63.7 | CTSL1 confirm inactive
Cc1c(C)c2c(OCC(=O)N3CCC(O)CC3)cc3c(c2oc1=O)CCC(C)(C)O3	none (no result: CaV13 ICDI inh)
O=C(Nc1cccc(C(F)(F)F)c1)Nn1cnnc1	PfM18AAP inh-1 70 (no result: IDE inh) | PfM18AAP inh-2 64 | CTSL1 confirm inactive
O=C(Cc1ccc([N+](=O)[O-])cc1)c1c(O)cc(O)cc1O	PfM18AAP inh-1 44.1 | PfM18AAP inh-2 inactive | CTSL1 confirm inactive
